Compound activity as filed in PubChem BioAssay.
An excerpt weighted towards active compounds, which were near 7.5% of everything screened.
SMN2 splice enh: qHTS Assay for Enhancers of SMN2 Splice Variant Expression; 2.8% of 210,000 active; HEK293 SMN2-luciferase splicing reporter, luminescence, 30-36 h; AID 1458, 2008; Potency, µM (top dose mostly 46.1 µM), inactives show at the top dose activity change, positive = activation, most hits filed as activators; further: % of control where 0% means no effect; nearly all actives have a fitted effect of over 55% in size
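qHTS luciferase splicing reporter: luminescence rises when SMN2 exon 7 is included in transfected HEK293 cells. Compound exposure lasted 30-36 h at 37C, with 4.5 mM final sodium butyrate as control, followed by a ONE-Glo read.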
ELG1 genotoxic: qHTS screen for small molecules that induce genotoxicity in human embryonic kidney (HEK293T) cells expressing luciferase-tagged ELG1 | Potency, µM (series often up to 46 µM), for inactives: at the top dose activity change, positive = activation, actives largely listed as activators | 1.3% of 330,000 active | AID 504466, 2011 | HEK293T ELG1-luciferase reporter, luminescence, 16 h; further: % of control where 0% means no effect; nearly all actives have a fitted effect of over 60% in size
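HEK293T cells expressing luciferase-tagged ELG1 were treated with compound or DMSO for 16 hr at 37°C. Luciferase activity was then read after 30 min with ONE-Glo at room temperature; rising signal flags genetic stress.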
Rab9 prom act: qHTS Assay for Rab9 Promoter Activators; 2.8% of 320,000 active; AID 485297, 2010; Huh7 Rab9 promoter-luciferase reporter, luminescence, 24 h; Potency, µM (top dose mostly 9.22 µM), without a hit: at the highest dose activation, negative = inhibition, hits mostly activators; further: % of control where 0% means no effect; nearly all actives have a fitted effect of over 60% in size
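Luciferase signal after 10 min detection reagent at ambient indicates Rab9 promoter upregulation; stably transfected Huh7 cells were treated 24 h with compound in DMSO at 37 °C, 5% CO2.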
Luc counter: Counterscreen for Luciferase (Kinase-Glo TM) Inhibition. Kinase-Glo luciferase, ATP luminescence, 8 min. Potency, µM (top dose mostly 38.3 µM), inactives show top-dose activity change, negative = inhibition, usual class: inhibitors. 0.28% of 200,000 active. AID 1379, 2008; further: on the % scale 0 is the no-effect control and ±100 the full control effect; nearly all actives have a fitted effect of over 60% in size
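Kinase-Glo luciferase light output from ATP and luciferin was measured with 10 uM ATP, within the enzyme's linear range. Buffer: 50 mM imidazole pH 7.2, 50 mM KCl, 7 mM MgCl2, 0.01% Tween 20, 0.05% BSA; luminescence read after 8 min at ambient temperature.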
FLuc modulator: qHTS profiling assay for firefly luciferase inhibitor/activator using purifed enzyme and Km concentrations of substrates (counterscreen for miR-21 project) | Luciferin 4-monooxygenase (Photinus pyralis), P08659 | purified FLuc, Km substrates, luminescence inhibition | Potency, µM (doses to about 57.5 µM), inactives show at the highest dose activity change, negative = inhibition, most hits filed as inhibitors | 6.9% of 360,000 active;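 further: plate controls were vehicle for no effect and reference inhibitor for full effect; nearly all actives have a fitted effect of over 55% in size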
Target sequence (P08659 whole entry, looked up): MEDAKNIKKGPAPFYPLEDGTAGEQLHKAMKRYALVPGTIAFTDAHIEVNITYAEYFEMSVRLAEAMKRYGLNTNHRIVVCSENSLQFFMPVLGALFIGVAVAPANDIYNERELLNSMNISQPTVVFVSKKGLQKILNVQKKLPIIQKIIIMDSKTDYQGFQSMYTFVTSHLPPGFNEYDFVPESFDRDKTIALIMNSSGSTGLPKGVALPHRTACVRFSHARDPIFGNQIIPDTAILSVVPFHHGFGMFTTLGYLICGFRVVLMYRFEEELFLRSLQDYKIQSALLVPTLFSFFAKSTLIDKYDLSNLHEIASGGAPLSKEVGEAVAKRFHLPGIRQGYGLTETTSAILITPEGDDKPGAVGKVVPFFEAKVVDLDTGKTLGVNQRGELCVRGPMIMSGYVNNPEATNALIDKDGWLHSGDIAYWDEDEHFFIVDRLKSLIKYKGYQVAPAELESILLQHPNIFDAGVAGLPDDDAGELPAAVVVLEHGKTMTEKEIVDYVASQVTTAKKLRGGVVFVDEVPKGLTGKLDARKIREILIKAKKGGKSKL
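Biochemical qHTS of compounds, final roughly 60 µM downward over six points, against 10 nM purified firefly luciferase using Km concentrations of substrates (10 uM D-luciferin, 10 uM ATP) in Tris acetate pH 7.5 buffer; luminescence output.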
NPC1 promoter act: qHTS Assay for NPC1 Promoter Activators; 2.4% of 320,000 active; Potency, µM (top dose mostly 9.22 µM), for the others: top-dose activation, actives largely listed as activators; AID 485313, 2010; Huh7 NPC1 promoter luciferase reporter, 24 h; further: % of control where 0% means no effect; nearly all actives have a fitted effect of over 60% in size
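Stably transfected Huh7 (NPC1 promoter→luciferase), 1500 cells/well in Opti-MEM + 10% FBS, 2 h settle, then compound 24 h at 37 °C. Luminescence after 10 min with Amplite reagent.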
* = called active by the depositor; [ ] = remark or other dose. The call rests on the fitted dose curve; in most records, active means well fitted curve in the direction sought with a large enough effect; inconclusive means small, poorly fitted or top-dose-only effect, or another doubt; inactive means no such curve, though single readings can be large; an effect the other way counts as inactive or inconclusive. Potency means the concentration at half of the fitted maximal effect.

What do the screens show for `CC(C)COc1ccc(C(=O)Nc2sc3c(c2C(=O)O)CC(C)(C)OC3)cc1`?
ELG1 genotoxic: -14%; Rab9 prom act: -5%; Luc counter: 0%; FLuc modulator: 21µM*; NPC1 promoter act: 0%

Results for O=C(/C=C/NCC(=O)c1ccccc1)c1ccc(Br)cc1 ?
SMN2 splice enh: 11%; ELG1 genotoxic: 4%; Rab9 prom act: 13%; Luc counter: 1%; FLuc modulator: -17%; NPC1 promoter act: 9%

What do the screens show for `Cc1cc(C(C)(C)C)cc(CNC2CCCCC2)c1O`?
SMN2 splice enh: -4%[9.22 µM]; Luc counter: -2%[7.66 µM]

Results for CCC(C)C(NC(=O)c1ccccc1NC(=O)c1ccccc1)C(=O)O (stereo not given) ?
ELG1 genotoxic: -2%; Rab9 prom act: 0%; FLuc modulator: 3%; NPC1 promoter act: -2%

How did CC(=O)c1cnc2nc(SCc3cccc(C)c3)nn2c1C do in these assays?
ELG1 genotoxic: 7%; Rab9 prom act: 11%; FLuc modulator: -16%; NPC1 promoter act: 1%

How did COc1ccc(C(=O)NCC(c2cccnc2)N2CCN(c3ccccc3F)CC2)cc1OC (stereo not given) do in these assays?
FLuc modulator: -2%

How did Cc1ccc(NC(=O)C(=O)NCc2ccco2)cc1 do in these assays?
SMN2 splice enh: 18µM*; FLuc modulator: -17%

What do the screens show for `COc1cc(/C=N/NC(=O)CCn2nnc3ccccc32)ccc1O`?
SMN2 splice enh: 9%; ELG1 genotoxic: 4%; Rab9 prom act: 2%; Luc counter: 0%; FLuc modulator: 15µM*; NPC1 promoter act: 1%

How did Cc1ccc(C(=O)CSc2ccc(-c3ccccc3)nn2)cc1 do in these assays?
SMN2 splice enh: 7%; ELG1 genotoxic: 2%; Rab9 prom act: 0%; Luc counter: 2%; FLuc modulator: inconclusive; NPC1 promoter act: 2%

Results for Nc1ccc(N2CCN(c3ncc(C(F)(F)F)cc3Cl)CC2)c(C(F)(F)F)c1 ?
SMN2 splice enh: -49%; FLuc modulator: 4%

What do the screens show for `Cc1ccc(NC(=O)Cc2cccs2)cc1Cl`?
ELG1 genotoxic: 10%; Rab9 prom act: inconclusive; FLuc modulator: 19µM*; NPC1 promoter act: 25%

How did O=C(O)c1ccc(/C=N/NC(=O)c2ccc3c(c2)OCCO3)cc1 do in these assays?
ELG1 genotoxic: inconclusive; Rab9 prom act: 1%; FLuc modulator: 6.7µM*; NPC1 promoter act: 0%

Results for CCOc1ccc(C(=O)Nc2ccc3c(c2)OCCO3)cc1[N+](=O)[O-] ?
SMN2 splice enh: -28%; ELG1 genotoxic: -13%; Rab9 prom act: 21%; Luc counter: -1%; FLuc modulator: inconclusive; NPC1 promoter act: 0%

How did O=C(CN1C(=O)CSc2ccc(S(=O)(=O)N3CCCCC3)cc21)NCc1ccc(F)cc1Cl do in these assays?
FLuc modulator: -18%

Results for O=C(CCNC(=O)c1ccc(Br)cc1)NCCCSc1ccccc1 ?
ELG1 genotoxic: 0%; Rab9 prom act: -1%; FLuc modulator: -3%; NPC1 promoter act: -1%

What do the screens show for `N/C(=N\OC(=O)c1ccc(Cl)cc1Cl)c1ccc(Cl)cc1`?
SMN2 splice enh: 22%; ELG1 genotoxic: inconclusive; Rab9 prom act: 1.6µM*; Luc counter: -7%; FLuc modulator: 0.54µM*; NPC1 promoter act: 1.4µM*

How did Cc1nc2ccc(NC(=O)NCCCO)cc2s1 do in these assays?
SMN2 splice enh: 13µM*; ELG1 genotoxic: 14%; Rab9 prom act: inconclusive; Luc counter: 4%; FLuc modulator: 2%[2.3 µM]; NPC1 promoter act: inconclusive

How did CCOc1ccc2nc(SCC(=O)N3CCCCCC3)c(C#N)cc2c1 do in these assays?
SMN2 splice enh: 21%; ELG1 genotoxic: -7%; Rab9 prom act: 1%; Luc counter: 3%; FLuc modulator: 0%[2.3 µM]; NPC1 promoter act: 4%

Results for CC(=O)Cc1nsc(NC(=O)c2oc(-c3ccccc3Cl)cc2C)n1 ?
SMN2 splice enh: 5%; ELG1 genotoxic: -1%; Rab9 prom act: 4%; Luc counter: 1%; FLuc modulator: inconclusive; NPC1 promoter act: -1%

Results for O=C(N/N=C/c1ccc([N+](=O)[O-])cc1)c1[nH]ncc1Br ?
SMN2 splice enh: 11µM*; ELG1 genotoxic: inconclusive; Rab9 prom act: 1µM*; Luc counter: inconclusive; FLuc modulator: inconclusive; NPC1 promoter act: 2µM*

Results for O=C(CSc1ccccc1)NC1=NCCS1 ?
ELG1 genotoxic: 1%; Rab9 prom act: -3%; FLuc modulator: 13µM*; NPC1 promoter act: 1%

What do the screens show for `Cc1nc2ccccn2c1C(=O)Nc1ccc2c(c1)OCCO2`?
SMN2 splice enh: 7.1µM*; ELG1 genotoxic: inconclusive; Rab9 prom act: inconclusive; Luc counter: -22%; FLuc modulator: 12µM*; NPC1 promoter act: inconclusive

Results for CCCCn1c(O)c(N=Nc2ccccc2O)c2ccccc21 ?
ELG1 genotoxic: 4%; Rab9 prom act: 20%; FLuc modulator: 0%; NPC1 promoter act: -2%

How did CC(=O)Nc1ccc(C(=O)/C=C/c2ccco2)cc1 do in these assays?
SMN2 splice enh: 16%; ELG1 genotoxic: 11%; Rab9 prom act: 22%; Luc counter: -3%; FLuc modulator: 9.5µM*; NPC1 promoter act: 13%

Results for C(=N\Nc1ccccc1)/c1ccc(N2CCOCC2)cc1 ?
SMN2 splice enh: 18µM*; ELG1 genotoxic: inconclusive; Rab9 prom act: 2.8µM*; Luc counter: -3%; FLuc modulator: 7.6µM*; NPC1 promoter act: 3.2µM*

Results for Cc1ccc(-c2cn3c(n2)CCCC3)cc1 ?
SMN2 splice enh: -25%; ELG1 genotoxic: 0%; Rab9 prom act: -6%; Luc counter: -3%; FLuc modulator: -6%; NPC1 promoter act: -11%

How did CCNC(=O)COC(=O)/C=C/c1cccc(F)c1 do in these assays?
SMN2 splice enh: 12%; ELG1 genotoxic: 5%; Rab9 prom act: 1%; Luc counter: 4%; FLuc modulator: -2%; NPC1 promoter act: 2%

How did COc1ccc(Nc2nc(NCc3ccco3)nc(N/N=C/c3ccc(O)cc3)n2)cc1 do in these assays?
ELG1 genotoxic: -7%; Rab9 prom act: 1%; Luc counter: -2%; FLuc modulator: 15µM*; NPC1 promoter act: -1%
